Test results reported in PubChem BioAssay (Tox21).
Results filed as inconclusive are left out. A call without a number means that no potency is given here. Some structures have more than one record in an assay (separate samples or runs), and their calls can disagree. The source made the active and inactive calls. Unless noted, the call rests on the fitted dose curve; in most records, active means well fitted curve in the direction sought with a large enough effect in the repeat runs; inconclusive means weak or mixed curves; inactive means no such curve, though single readings can be large; an effect the other way counts as inactive or inconclusive.

Legend:
[1] = qHTS assay to identify small molecule agonists of the vitamin D receptor (VDR) signaling pathway - cell viability counter screen (AID 743224); further: series mostly up to about 63 µM; nearly all actives have a fitted effect of over 50% in size
Method in brief: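 In parallel with the bla FRET readout, cytotoxicity toward VDR-bla cells after 16 h compound exposure was assessed by CellTiter-Glo, with luminescence recorded after a 30 min room-temperature incubation.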

[2] = qHTS assay to identify small molecule antagonists of the vitamin D receptor (VDR) signaling pathway - cell viability counter screen (AID 743225); further: nearly all actives have a fitted effect of over 50% in size
Method in brief: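 In this counter screen, VDR-bla HEK 293T cells receive test compound plus 3 nM final calcitriol for 16 h at 37C. Room-temperature steps of 2 h with the beta-lactamase substrate, then 30 min with CellTiter-Glo, precede the luminescence read.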

[3] = qHTS assay to identify small molecule agonists of the NFkB signaling pathway (AID 1159509; active means well fitted curve in the direction sought with a large enough effect in the signal ratio in the repeat runs, not every such curve was filed as active; the % refers to the signal ratio; further: series mostly up to about 61 µM)
Method in brief: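 Readout: FRET fluorescence, 405 nm excitation, 460/530 nm emission; beta-lactamase expression disrupts FRET. Cells: ME-180 stably carrying NF-kB-driven bla reporter. Compound exposure 5 hr, 37 C, 5% CO2.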

[4] = qHTS assay to identify small molecule agonists of the NFkB signaling pathway - cell viability counter screen (AID 1159515; calls by dose curve; further: series mostly up to about 61 µM; nearly all actives have a fitted effect of over 55% in size)
Method in brief: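 Plate 2,000 NFkB-bla ME-180 cells/well; incubate overnight. Add compounds, 5 hr at 37 C. Add FRET substrate, 1.5 hr RT. Add CellTiter-Glo, 30 min RT; read luminescence.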

[5] = qHTS assay to identify small molecule agonists of the endoplasmic reticulum stress response signaling pathway (AID 1159516; active means well fitted activation curve with a large enough effect in the signal ratio in the repeat runs, not every such curve was filed as active; the % refers to the signal ratio)
Method in brief: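 Beta-lactamase expression from the ER stress response element in HeLa reporter cells is quantified with the LiveBLAzer B/G FRET substrate, read at 405 nm excitation after 2 hr at room temperature, following 5 hr compound treatment at 37 C.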

[6] = qHTS assay to identify small molecule agonists of the endoplasmic reticulum stress response signaling pathway - cell viability counter screen (AID 1159517; calls by dose curve; further: series mostly up to about 61 µM; nearly all actives have a fitted effect of over 50% in size)
Method in brief: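 After overnight attachment, ESRE-bla HeLa cells were treated with Tox21 library compounds for 5 hr. CellTiter-Glo luminescence, read 30 min post-addition at room temperature, reported viability.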

[7] = qHTS assay to identify small molecule antagonists of the retinoid-related orphan receptor gamma (ROR-gamma) signaling pathway - cell viability counter screen (AID 1159520); further: nearly all actives have a fitted effect of over 50% in size
Method in brief: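 Cytotoxicity was read from cellular ATP (CellTiter-Glo luminescence) after 16 hr at 37 C with 1 uM doxycycline induction. The inducer was added 2 hr after compound transfer to Tet-on ROR gamma CHO cells.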

[8] = molecular target: Nuclear receptor ROR-gamma (Homo sapiens) (UniProt P51449); assay: qHTS assay to identify small molecule antagonists of the retinoid-related orphan receptor gamma (ROR-gamma) signaling pathway (AID 1159521)
Method in brief: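 Screening format: cell-based luciferase reporter in CHO cells with doxycycline-inducible RORγ. Compound pre-exposure lasts 2 h, doxycycline is 1 uM final, induction runs 16 h at 37 C, and ONE-Glo luminescence is read.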

[9] = qHTS assay to identify small molecule agonists of the AP-1 signaling pathway - cell viability counter screen (AID 1159525; calls by dose curve; further: nearly all actives have a fitted effect of over 55% in size)
Method in brief: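 Intracellular ATP by Cell Titer Glo luminescence (30 min, RT) in the same ME-180 AP-1-bla wells after the 5 h compound exposure at 37 °C. Normalised to tetra n-octyl ammonium bromide and DMSO controls.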

[10] = qHTS assay to identify small molecule agonists of the AP-1 signaling pathway (AID 1159526; calls by dose curve; further: potency means the concentration at half of the fitted maximal effect)
[11] = molecular target: Retinoic acid receptor RXR-alpha (Homo sapiens) (UniProt P19793); assay: qHTS assay to identify small molecule agonists of the RXR signaling pathway (AID 1159527; calls by dose curve; further: nearly all actives have a fitted effect of over 35% in size; further: potency means the concentration at half of the fitted maximal effect)
Retinoic acid receptor RXR-alpha (Homo sapiens), sequence (P19793 whole entry, looked up): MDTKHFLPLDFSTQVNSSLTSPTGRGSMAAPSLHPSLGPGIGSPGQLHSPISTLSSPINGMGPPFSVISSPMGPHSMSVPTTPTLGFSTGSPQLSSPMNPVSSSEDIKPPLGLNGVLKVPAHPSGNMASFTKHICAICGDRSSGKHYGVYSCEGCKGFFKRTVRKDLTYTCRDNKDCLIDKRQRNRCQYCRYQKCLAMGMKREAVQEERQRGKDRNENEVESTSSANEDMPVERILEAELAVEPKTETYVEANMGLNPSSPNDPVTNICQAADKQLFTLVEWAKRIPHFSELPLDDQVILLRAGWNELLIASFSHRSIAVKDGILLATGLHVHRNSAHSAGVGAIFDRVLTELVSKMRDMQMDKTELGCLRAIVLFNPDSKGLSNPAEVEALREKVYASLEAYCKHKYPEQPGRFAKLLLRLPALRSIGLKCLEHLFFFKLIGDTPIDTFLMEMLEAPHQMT
Method in brief: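 Fluorescence ratio readout (460 vs 530 nm) from GeneBLAzer RXR-alpha HEK 293T cells after 16 hr compound treatment; cells seeded 5 hr beforehand in low-serum, charcoal-stripped medium.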

[12] = qHTS assay to identify small molecule antagonists of the retinoid acid receptor (RAR) signaling pathway - cell viability counter screen (AID 1159551); further: nearly all actives have a fitted effect of over 35% in size
Method in brief: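 Viability of C3RL4 cells is quantified from ATP by luminescence after 6 h treatment at 37 C with compounds and 1 uM retinol.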

[13] = qHTS assay to identify small molecule antagonists of the retinoic acid receptor (RAR) signaling pathway (AID 1159552; further: nearly all actives have a fitted effect of over 50% in size)
Method in brief: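 Using a RARE-driven luciferase construct in C3RL4 cells, retinol at 1 uM final provided the agonist stimulus while compounds were co-applied. After 6 hours at 37 C, luminescence was recorded to flag inhibitors of retinol signaling.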

[14] = qHTS assay to identify small molecule agonists of the retinoic acid receptor (RAR) signaling pathway (AID 1159553)
Method in brief: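 Compounds dissolved in DMSO were pinned onto C3RL4 cells seeded the previous day, and plates were held 6 hr at 37 C. RARE-driven luciferase output was then read by luminescence.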

[15] = qHTS assay to identify small molecule agonists of the RXR signaling pathway - cell viability counter screen (AID 1159529)
Method in brief: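 Viability read-out for the RXR-alpha agonist qHTS: luminescent CellTiter-Glo signal after 30 min at RT. HEK 293T bla reporter cells, 2% charcoal-stripped FBS, 16 hr compound incubation; tetraoctyl ammonium bromide as cytotoxic control.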

[16] = qHTS assay to identify small molecule antagonists of the estrogen related receptor (ERR) signaling pathway - cell viability counter screen (AID 1224818);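 further: series mostly up to about 46 µM; viability measured after 17.5 h of compound exposure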
Method in brief: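 Cytotoxicity check run alongside the ERR antagonist screen: cells exposed to test compounds 17.5 h at 37 C, viability taken as CellTiter-Fluor fluorescence intensity.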

[17] = qHTS assay to identify small molecule antagonists of the estrogen related receptor (ERR) signaling pathway (AID 1224819)
Method in brief: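 ERR reporter cells were plated at 2,000 cells/well and left 6 h at 37 C/5% CO2 before pin-tool transfer of compounds in DMSO. After 18 h at 37 C, One-Glo was added and luminescence was read 30 min later at room temperature.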

[18] = qHTS assay to identify small molecule agonists of the estrogen related receptor (ERR) signaling pathway (AID 1224820)
Method in brief: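 Luminescence readout (One-Glo, 30 min RT) from NTP-supplied ERR cell line exposed to compounds for 18 h at 37 C. Cells seeded 2,000 per well and pre-incubated 6 h before pin-tool compound transfer.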

[19] = tested on: estrogen-related receptor alpha (ERRalpha) with PGC-1alpha coactivator, human; assay: qHTS assay to identify small molecule antagonists of the estrogen related receptor signaling pathway with the pleiotropic PPARgamma coactivator (PGC) (AID 1224821; calls by dose curve)
Method in brief: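 PGC/ERR reporter cells; 6 h pre-incubation 37 C/5% CO2; pin-tool compound in DMSO, 18 h 37 C; One-Glo added, 30 min RT; luminescence read. qHTS antagonist mode.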

[20] = qHTS assay to identify small molecule agonists of the estrogen related receptor signaling pathway with the pleiotropic PPARgamma coactivator (PGC) (AID 1224823)
Method in brief: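 Luminescence readout (One-Glo, 30 min RT) from PGC/ERR cell line treated 18 h at 37 C with pin-tool-delivered DMSO compound solutions; cells plated 6 h before dosing. Quantitative HTS format.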

| Compound | outcome [1] | outcome [2] | outcome [3] | outcome [4] | outcome [5] | outcome [6] | Potency [7] | Potency [8] | Potency [9] | Potency [10] | Potency [11] | outcome [12] | Potency [13] | outcome [14] | Potency [15] | outcome [16] | outcome [17] | Potency [18] | outcome [19] | Potency [20] |
| --- | --- | --- | --- | --- | --- | --- | --- | --- | --- | --- | --- | --- | --- | --- | --- | --- | --- | --- | --- | --- |
| O=c1cc[nH]c(=S)[nH]1 | inactive | inactive | inactive | inactive | inactive | inactive | inactive | inactive | inactive | inactive | 493 nM (active) and inactive | inactive | inactive | inactive | – | – | – | – | – | – |
| CCCCCCCCCCCCCCCC(=O)O | inactive | inactive | inactive | inactive | inactive | inactive | inactive | – | inactive | inactive | inactive | inactive | inactive | inactive | inactive | – | – | – | – | – |
| O=C(O)CS | inactive | inactive | inactive | inactive | inactive | inactive | inactive | – | inactive | inactive | inactive | inactive | – | – | – | – | – | – | – | – |
| O=C(O)/C=C\C(=O)O | inactive | inactive | inactive | inactive | inactive | inactive | inactive | inactive | inactive | inactive | inactive | inactive | – | – | – | – | – | – | – | – |
| Cc1noc(NS(=O)(=O)c2ccc(N)cc2)c1C | – | – | inactive | inactive | inactive | inactive | inactive | – | inactive | inactive | inactive | inactive | inactive | inactive | – | – | – | – | – | – |
| O=C(O)CCCCC(=O)O | inactive | inactive | inactive | inactive | inactive | inactive | inactive | – | inactive | inactive | inactive | inactive | – | – | inactive | – | – | – | – | – |
| O=C(c1ccccc1)c1ccccc1 | inactive | inactive | inactive | inactive | inactive | inactive | inactive | – | inactive | inactive | inactive | inactive | inactive | inactive | – | – | – | – | – | – |
| CCCCOC(=O)CC(CC(=O)OCCCC)(OC(C)=O)C(=O)OCCCC | inactive | inactive | inactive | inactive | inactive | inactive | inactive | inactive | inactive | inactive | inactive | inactive | – | – | – | – | – | – | – | – |
| NC(=O)NC1NC(=O)NC1=O (configuration not stated) | inactive | inactive | inactive | inactive | inactive | inactive | inactive | inactive | inactive | inactive | inactive | inactive | – | – | – | – | – | – | – | – |
| Cc1ccc(O)cc1 | inactive | inactive | inactive | inactive | inactive | inactive | inactive | inactive | inactive | inactive | inactive | inactive | inactive | inactive | – | – | – | – | – | – |
| O=NO | inactive | inactive | inactive | inactive | inactive | inactive | inactive | inactive | inactive | inactive | inactive | inactive | inactive | inactive | – | – | – | – | – | – |
| O=C(O)C(=O)O | inactive | inactive | inactive | inactive | inactive | inactive | inactive | – | inactive | inactive | inactive | inactive | inactive | inactive | – | – | – | – | – | – |
| NC(=O)c1ccccc1O | inactive | inactive | inactive | inactive | inactive | inactive | inactive | inactive | inactive | inactive | inactive | inactive | inactive | inactive | – | – | – | – | – | – |
| Cn1cc[nH]c1=S | inactive | inactive | inactive | inactive | inactive | inactive | inactive | inactive | inactive | 54.9 µM (active) and inactive | – | inactive | inactive | inactive | – | – | – | – | – | – |
| C/C=C/c1ccc(OC)cc1 | inactive | inactive | inactive | inactive | inactive | inactive | inactive | inactive | inactive | inactive | inactive | inactive | – | – | – | – | – | – | – | – |
| NS(=O)(=O)c1cc(C(=O)O)c(NCc2ccco2)cc1Cl | inactive | inactive | inactive | inactive | inactive | inactive | inactive | inactive | inactive | inactive | – | inactive | – | inactive | inactive | – | – | – | – | – |
| OC(Cn1cncn1)(Cn1cncn1)c1ccc(F)cc1F | inactive | inactive | inactive | inactive | inactive | inactive | inactive | inactive | inactive | inactive | – | inactive | – | – | inactive | – | – | – | – | – |
| CCCC(CCC)C(=O)O | inactive | inactive | inactive | inactive | inactive | inactive | inactive | – | inactive | inactive | – | inactive | – | – | inactive | inactive | – | – | – | – |
| O=C(C1CCCCC1)N1CC(=O)N2CCc3ccccc3C2C1 (configuration not stated) | inactive | inactive | inactive | inactive | inactive | inactive | inactive | inactive | inactive | inactive | – | inactive | inactive | inactive | inactive | inactive | inactive | inactive | inactive | inactive |
